Bioassay records (PubChem)
Hits are enriched below; roughly 7.4% of the tested compounds scored in any of these assays.
SMN2 splice enh: SMN2 splice variant enhancement; HEK293 SMN2-luciferase splicing reporter, luminescence, 30-36 h; Potency, µM (series often up to 46.1 µM), inactives show at the top dose activity change, positive = activation, hits mostly activators; actives 2.8% (n = 210,000); AID 1458; further: % of control where 0% means no effect; nearly all actives have a fitted effect of over 55% in size
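qHTS luciferase splicing reporter: luminescence rises when SMN2 exon 7 is included in transfected HEK293 cells. Compound exposure lasted 30-36 h at 37C, with 4.5 mM final sodium butyrate as control, followed by a ONE-Glo read.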
NPC1 promoter act: activates the NPC1 promoter; Huh7 NPC1 promoter luciferase reporter, 24 h; actives 2.4% (n = 320,000); Potency, µM (highest dose often 9.22 µM), without a hit: at the top dose activation, usual class: activators; further: % of control where 0% means no effect; nearly all actives have a fitted effect of over 60% in size
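Quantitative HTS used a cell-based reporter: Huh7 cells stably bearing the NPC1 promoter upstream of luciferase were treated with compounds for 24 h, and promoter activation was read as luminescence.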
ELG1 genotox: inducers of genotoxicity in HEK293T ELG1-luciferase cells | Potency, µM (series often up to 46 µM), inactives show at the top dose activity change, positive = activation, hits mostly activators | HEK293T ELG1-luciferase reporter, luminescence, 16 h | actives 1.3% (n = 330,000); further: % of control where 0% means no effect; nearly all actives have a fitted effect of over 60% in size
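HEK293T cells expressing luciferase-tagged ELG1 were treated with compound or DMSO for 16 hr at 37°C. Luciferase activity was then read after 30 min with ONE-Glo at room temperature; rising signal flags genetic stress.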
FLuc modulator: firefly luciferase modulation, counter-screen for miR-21 project | P08659 | purified FLuc, Km substrates, luminescence inhibition | Potency, µM (highest dose often 57.5 µM), without a hit: top-dose activity change, negative = inhibition, actives largely listed as inhibitors | actives 6.9% (n = 360,000) | AID 588342;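 further: plate controls were vehicle for no effect and reference inhibitor for full effect; nearly all actives have a fitted effect of over 55% in size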
Target sequence (P08659 whole entry, looked up): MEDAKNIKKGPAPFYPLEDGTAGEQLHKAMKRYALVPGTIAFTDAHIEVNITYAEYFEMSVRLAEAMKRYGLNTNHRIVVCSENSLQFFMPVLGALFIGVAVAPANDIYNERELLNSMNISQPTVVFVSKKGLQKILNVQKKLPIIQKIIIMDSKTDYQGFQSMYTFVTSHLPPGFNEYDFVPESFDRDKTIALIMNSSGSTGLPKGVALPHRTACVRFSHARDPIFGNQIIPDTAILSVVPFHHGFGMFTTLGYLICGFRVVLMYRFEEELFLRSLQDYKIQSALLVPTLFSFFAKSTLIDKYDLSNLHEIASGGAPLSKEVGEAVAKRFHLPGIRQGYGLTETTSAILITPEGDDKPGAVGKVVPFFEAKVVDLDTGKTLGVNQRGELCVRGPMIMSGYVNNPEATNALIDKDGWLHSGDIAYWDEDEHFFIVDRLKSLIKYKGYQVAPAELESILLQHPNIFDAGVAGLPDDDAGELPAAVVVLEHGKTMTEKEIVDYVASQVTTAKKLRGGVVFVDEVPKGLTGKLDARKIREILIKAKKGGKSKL
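Purified P. pyralis luciferase (10nM final) with 10uM D-luciferin and 10uM ATP (Km levels) in 50mM Tris acetate pH 7.5, 10mM Mg acetate, 0.01% Tween-20, 0.05% BSA; qHTS 6-point titration, ~60 µM downward; luminescence read.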
Rab9 prom act: Rab9 promoter activation. Huh7 Rab9 promoter-luciferase reporter, luminescence, 24 h. actives 2.8% (n = 320,000). AID 485297. Potency, µM (highest dose often 9.22 µM), inactives show at the highest dose activation, negative = inhibition, usual class: activators; further: % of control where 0% means no effect; nearly all actives have a fitted effect of over 60% in size
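Luciferase signal after 10 min detection reagent at ambient indicates Rab9 promoter upregulation; stably transfected Huh7 cells were treated 24 h with compound in DMSO at 37 °C, 5% CO2.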
Starred values were filed as active, the others as inactive; ? = inconclusive; . = no result shown; [ ] = remark or other dose. The call rests on the fitted dose curve; in most records, active means well fitted curve in the direction sought with a large enough effect; inconclusive means small, poorly fitted or top-dose-only effect, or another doubt; inactive means no such curve, though single readings can be large; an effect the other way counts as inactive or inconclusive. Potency means the concentration at half of the fitted maximal effect.

SMILES | SMN2 splice enh | NPC1 promoter act | ELG1 genotox | FLuc modulator | Rab9 prom act
COc1ccc2oc(=O)c(-c3csc(Nc4cccc(O)c4)n3)cc2c1 | ? | 11% | 0% | 1.7µM* | -2%
Cc1cccc(NC(=O)c2cc(-c3cccnc3)nc3c(C)cccc23)n1 | . | 0% | -10% | ? | -2%
CC(=O)Nc1ccc(/C=C2\CCc3ccccc3C2=O)cc1 | . | 3.2µM* | ? | 6.7µM* | ?
Cc1ccccc1NC(=O)c1cnc(Nc2nc3ccccc3s2)nc1C | 16% | 1% | 3% | -3% | 0%
COc1ccc(-n2nnnc2SCC(=O)Nc2ccc(OC)cc2OC)cc1 | . | 4% | -3% | 1% | 3%
Cc1ccc2nc(-c3ccc(N)cc3)sc2c1 | . | 0.32µM* | ? | 0.11µM* | 0.22µM*
CC[C@H](C)[C@H](NC(=O)[C@H](CCCN=C(N)N)NC(=O)[C@H](CCCN=C(N)N)NC(=O)[C@H](CC(C)C)NC(=O)[C@H](Cc1ccccc1)NC(=O)CNC(=O)CN)C(=O)N[C@@H](CCCN=C(N)N)C(=O)N1CCC[C@H]1C(=O)N[C@@H](CCCCN)C(=O)N[C@@H](CC(C)C)C(=O)N[C@@H](CCCCN)C(=O)O | 7% | . | . | . | .
COc1ccc(-c2nnc(SCC(=O)c3ccc([N+](=O)[O-])cc3)o2)cc1OC | 2% | . | . | 1% | .
COc1cccc(NC(=O)c2csc3c2CCCCC3)c1 | 13µM* | . | . | 11µM* | .
Cc1nn2cc(-c3ccc(N)cc3)nc2s1 | 13µM* | 1µM* | ? | 11µM* | 1µM*
CCCn1c(=O)c2sccc2n2c(CCCC(=O)N3CCN(c4cccc(C)c4C)CC3)nnc12 | . | . | . | -6% | .
COc1cc(OC)c(-c2nc3ccccc3s2)cc1OC | . | 10% | -4% | 12µM* | 9%
COc1ccc(-c2nn(-c3ccccc3)cc2N)cc1 | 14µM* | 3.5µM* | ? | 11µM* | 2.8µM*
CC(C)CC(=O)Nc1nnc(S(=O)(=O)N(CC(C)C)c2ccccc2)s1 | . | . | . | 0.85µM* | .
COc1ccc(NC(=O)CSc2nc3nc(C)cc(C)c3c(=O)[nH]2)cc1OC | . | . | 4% | . | .
Cc1ccc(-c2csc(NC(=O)c3ccccc3F)c2C(=O)O)cc1 | . | ? | -4% | 21µM* | 4%[1.84 µM]
Cc1ccccc1-c1nnc(SCc2ccccc2)o1 | 14µM* | ? | 15µM* | 8.5µM* | ?
CCN(C(=O)c1cc2cccc(OC)c2oc1=O)c1ccccc1 | 10µM* | -4% | -5% | 1% | 1%
Cc1nnc2n(-c3ccccc3)c(=O)c3c4c(sc3n12)CC(C)CC4 (centres undefined) | 22µM* | -6% | -2% | 2% | -7%
CC(Oc1ccccc1Cl)C(=O)N(Cc1cccs1)C1CCS(=O)(=O)C1 (centres undefined) | . | 0% | -1% | -1% | 0%
O=C(CSc1ncccc1-c1nc2ccccc2[nH]1)Nc1ccc2c(c1)OCCO2 | -6%[1.84 µM] | 7% | 11% | 27µM* | 20%
O=C(Nc1nc(COc2ccccc2)cs1)C1CCC1 | 13% | ? | ? | 12µM* | ?
COc1cccc(/C=N/NC(=O)N/N=C/c2cccc(OC)c2O)c1O | . | -2% | -7% | 4.3µM* | -3%
CCCn1nnc(NC(=O)c2ccc(-c3cccc(Cl)c3)o2)n1 | 7% | 29% | 11% | 17µM* | ?
CC1CCC(=NNC(=O)Cc2ccccc2)CC1 (centres undefined) | 8% | 2% | 1% | 2% | 5%
SMILES | SMN2 splice enh | NPC1 promoter act | ELG1 genotox | FLuc modulator | Rab9 prom act
COc1cc(/C=C2\SC(=Nc3ccccc3OC)NC2=O)ccc1O | . | -24% | 0% | ? | 0%
CC(C)c1ccc(/C=N/N2CCN(c3ccccn3)CC2)cc1 | . | ? | 3% | ? | ?
C=CC[C@@H](CC(=O)N[C@H](CO)Cc1ccccc1)C(=O)NCCOC(=O)[C@@H](CC=C)CC(=O)OC(C)(C)C | . | . | -2% | . | .
CCS(=O)(=O)c1ccc(O)c(NC(=O)COc2ccccc2)c1 | -7% | -3% | 0% | -6% | 1%
COC(=O)c1c(C(=O)OC)c(-c2ccc(Cl)cc2)n2c1CS(=O)(=O)C2 | 3% | -5% | -2% | 1% | -18%
CCOc1ccc(NC(=O)CSc2nccn2C)cc1 | ? | 21% | ? | ? | ?
Cc1ccc(NC(=S)Nc2ccccn2)cc1C | . | 18% | 16% | 17µM* | ?
O=C(Nc1ccc2nc(SCC(=O)N3CCCC3)sc2c1)c1ccccc1 | . | . | . | -19% | .
O=c1c(Cc2c(F)cccc2Cl)c(O)ccn1CCCN1CCOCC1 | 19% | 1% | 1% | 4% | -3%
CC(C)Oc1ccc(CNC(=O)c2ccc(NC(=O)N3CCSc4ncccc43)cc2)cc1 | . | . | . | -5% | .
O=C1c2cccc3c(O)ccc(c23)C(=O)N1c1ccc(Cl)cc1 | . | 3.5µM* | 6% | 17µM* | 0.79µM*
COC(=O)c1ccccc1N=Nc1c(N)n[nH]c1N | . | 5% | -5% | -14% | 7%
c1ccc(Nc2nnc(-c3cccc4ccccc34)o2)cc1 | . | -5% | ? | 2.1µM* | ?
COc1ccc2oc(=O)cc(CN3CCN(c4ccc(F)cc4)CC3)c2c1 | -14% | . | . | -8% | .
CN(C)c1ccc(C(C(=O)NC2CCCC2)N(C(=O)c2ccco2)C2CC2)cc1 (centres undefined) | . | 0% | 2% | 0% | -3%
O=C(Nc1ccc2nc(C3CC3)n(Cc3ccc(F)cc3)c(=O)c2c1)c1ccco1 | ? | 23% | -8% | -1% | 4%
CCN(CC)C(=O)c1csc(Nc2ccc(C)cc2)n1 | . | 9% | 0% | ? | 12%
COc1ccc(-c2cc3nc(CCl)[nH]c(=O)c3s2)cc1 | . | ? | ? | 0.12µM* | ?
O=Cc1cccc(OCc2cccc3ccccc23)c1 | . | 2.8µM* | ? | 27µM* | 4µM*
Cc1cc(C(=O)N/N=C/C=C/c2ccc3c(c2)OCO3)n[nH]1 | -13% | 1% | 5% | 15µM* | 6%
O=C(NNC1CC(=O)N(c2ccccc2)C1=O)c1ccco1 (centres undefined) | -5% | -3% | 1% | -13% | -9%
COc1c(C)cc(NS(=O)(=O)c2ccc3c(c2)OCCO3)cc1C | -59% | . | . | -3% | .
CC(C)N(CCC(=O)c1ccc2ccccc2c1)Cc1ccccc1 | 6% | -34%[46.1 µM] | -5% | -18% | -41%[46.1 µM]
O=C(COc1ccccc1Cl)NCCC1=CCCCC1 | -6% | 1% | -2% | -8% | 12%
CCCCn1cc(S(=O)(=O)c2ccc(OC)cc2)c(=O)c2cc(F)c(N3CCCC3)cc21 | . | . | . | 6% | .
O=C(COc1ccc(Cl)cc1)Nc1cccc(S(=O)(=O)NCc2ccco2)c1 | . | -2% | -1% | 17µM* | 1%
O=C(Nc1ccc2nc(SCC(=O)N3CCOCC3)sc2c1)c1ccc(Br)cc1 | . | . | . | 11µM* | .
COc1ccc2c(c1)O/C(=C\c1sccc1C)C2=O | ? | ? | 18µM* | 0.17µM* | ?
Cn1c(NCc2ccc(Cl)cc2)nc2ccccc21 | 11µM* | 2.5µM* | ? | 9.5µM* | 3.5µM*
CCc1ccc(C2=CC(c3c(F)cccc3Cl)n3c(nc4ccccc43)N2)cc1 (centres undefined) | . | . | . | 19µM* | .
